Consider 40 compounds from PubChem BioAssay (NCATS).

Inconclusive results are not listed. Activity calls are given as the source filed them. The call rests on the fitted dose curve; in most records, active means well fitted curve in the direction sought with a large enough effect; inconclusive means small, poorly fitted or top-dose-only effect, or another doubt; inactive means no such curve, though single readings can be large; an effect the other way counts as inactive or inconclusive.

One experiment has as its target Aldehyde dehydrogenase, mitochondrial (Homo sapiens) (UniProt P05091). Nature of the experiment: qHTS for Inhibitors of the Aldehyde Dehydrogenase Family (ALDH2) Primary screen (AID 2061308).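 Further: plate controls were vehicle for no effect and reference inhibitor for full effect; nearly all actives have a fitted effect of over 55% in size.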 Conditions: ALDH2 enzyme inhibition qHTS, 1536-well; series mostly up to 56 µM; activity change, negative = inhibition: at the top concentration. Background: Quantitative high-throughput screening tests each substance at several concentrations.
As to `O=[N+]([O-])c1cccc(CSc2nc3ncc(Br)cc3[nH]2)c1`, the “activity change, negative = inhibition” value was -3.94% (inactive).

For the compound `O=C(Cn1nc(C2CC2)ccc1=O)NCCc1ccccc1`, the “activity change, negative = inhibition” value was 0.108% (inactive).

In the case of `N#Cc1ccc(Nc2nn3c(=O)c4ccccc4nc3s2)cc1`, the “activity change, negative = inhibition” value is 11.4% (inactive).

As to `CCCCN1C(=O)c2ccccc2C1=O`, the “activity change, negative = inhibition” value was -0.632% (inactive).

On to `Cc1ccc(-c2nn(CC(=O)N(C)C(C)c3ccco3)c(=O)cc2C)cc1` (stereo not given), for which the “activity change, negative = inhibition” value is 4.36% (inactive).

Take `C[C@@H]1O[C@@H](O[C@@H]2[C@@H](O)[C@H](O[C@H]3CC[C@@]4(C)C(CC[C@]5(C)C4CC=C4[C@@H]6CC(C)(C)CC[C@]6(C(=O)O[C@@H]6O[C@H](CO)[C@@H](O)[C@H](O)[C@H]6O)CC[C@]45C)C3(C)C)O[C@H](C(=O)O)[C@H]2O)[C@H](O)[C@H](O)[C@H]1O` (stereo not given in full): the “activity change, negative = inhibition” value is -3.98% [at 16.9 µM] (inactive).

With `C#CCOc1cccc(-c2nnc3n2N=C(c2ccc(OC)c(OCC(C)=O)c2)CS3)c1`, the “activity change, negative = inhibition” value is 0.786% (inactive).

Take `Cc1ccc(OCCn2c(CCNC(=O)c3cc(N)ccc3N)nc3ccccc32)cc1`: the “activity change, negative = inhibition” value was 0.563% (inactive).

`CC(=O)O[C@@]12CO[C@@H]1C[C@H](O)[C@@]1(C)C(=O)[C@H](O)C3=C(C)[C@@H](OC(=O)[C@H](O)[C@@H](NC(=O)OC(C)(C)C)c4ccccc4)C[C@@](O)([C@@H](OC(=O)c4ccccc4)C12)C3(C)C` (stereo not given in full): the “activity change, negative = inhibition” value is 6.43% [at 28 µM] (inactive).

As to `NC(=O)c1ccccc1C[C@H](C(=O)O)N1C(=O)c2ccc(C(=O)O)cc2C1=O`, the “activity change, negative = inhibition” value was -4.43% (inactive).

In the case of `CCNC(=O)c1ccc(-c2ccc3ncnc(NCc4ccc(C)o4)c3c2)o1`, the “activity change, negative = inhibition” value is -4.01% (inactive).

Turning to `Cc1cc(NC(=O)Nc2nnc(C3CCCCC3)s2)ccc1F`, the “activity change, negative = inhibition” value was 4.51% (inactive).

`O=C(Nc1ncc(-c2ccccc2)s1)c1ccc(-c2cccc([N+](=O)[O-])c2)o1`: the “activity change, negative = inhibition” value is -9.13% (inactive).

Take `Brc1cnc2nc(SCc3ccccn3)[nH]c2c1`: the “activity change, negative = inhibition” value was -12.8% (inactive).

As to `O=S(=O)(c1ccc2c(c1)OCCO2)N1CCN(S(=O)(=O)c2cccc3cccnc23)CC1`, the “activity change, negative = inhibition” value is 4.9% (inactive).

In the case of `N=c1c2c(ccn1Cc1ccccc1)Oc1ccc3ccccc3c1C2c1ccccc1` (stereo not given), the “activity change, negative = inhibition” value is 3.21% (inactive).

In the case of `O=C(Cn1ncccc1=O)NCCc1ccccc1`, the “activity change, negative = inhibition” value was 3.57% (inactive).

Consider `Cc1c(P(=S)(c2ccccc2)c2ccccc2)[n+]2ccccc2n1CCc1ccccc1`, for which the “activity change, negative = inhibition” value is 10.1% (inactive).

Consider `NC(=O)c1cccc(-c2noc(-c3ccccc3C(F)(F)F)n2)c1`, for which the “activity change, negative = inhibition” value was -7.31% (inactive).

Regarding `Cc1noc(C)c1-c1ccc2ncnc(NCc3ccccc3F)c2c1`, the “activity change, negative = inhibition” value is 13.3% (inactive).

On to `O=C1CCc2cc(S(=O)(=O)Nc3cccc(C(F)(F)F)c3)ccc2N1`, for which the “activity change, negative = inhibition” value is -19% (inactive).

For `Cc1ccc(-c2cc(C(=O)NCc3ccc(S(N)(=O)=O)cc3)c3ccccc3n2)cc1C`, the “activity change, negative = inhibition” value is 5.02% (inactive).

Take `CCOc1ccc(CCN(C)C(=O)c2cc3sccc3n2Cc2ccccc2)cc1OCC`: the “activity change, negative = inhibition” value was -12.8% (inactive).

Take `COc1cc(-c2csc(N3CCC(C(N)=O)CC3)n2)cc(OC)c1OC`: the “activity change, negative = inhibition” value was -0.36% (inactive).

As for `COc1ccc(C(=O)Nc2nnc(-c3ccco3)o2)cc1OC`, the “activity change, negative = inhibition” value was 7.14% (inactive).

For the compound `Cn1ccc2cc(S(=O)(=O)N3CCN(S(=O)(=O)c4c(F)cccc4F)CC3)ccc21`, the “activity change, negative = inhibition” value was -4.14% (inactive).

Take `Cc1ccc(NS(=O)(=O)c2ccc3c(c2)CCC(=O)N3)cc1`: the “activity change, negative = inhibition” value was -2.19% (inactive).

Take `Cc1ccc(NC(=O)CN2C(=O)N/C(=C\c3cccn3-c3cccc(-c4nn[nH]n4)c3)C2=O)cc1`: the “activity change, negative = inhibition” value is 0.423% (inactive).

For `N#Cc1nc(NCCCCO)nc(Nc2ccccc2)n1`, the “activity change, negative = inhibition” value was 0.703% (inactive).

In the case of `O=S(=O)(c1ccc2c(c1)OCCO2)N1CCN(S(=O)(=O)c2cccs2)CC1`, the “activity change, negative = inhibition” value is 10.6% (inactive).

`Cc1noc(CN(C)c2ncnc3ccc(-c4ccc5c(c4)OCO5)cc23)n1`: the “activity change, negative = inhibition” value was -3.12% (inactive).

For `Fc1cccc(CNc2ncnc3ccc(-c4ccc5c(c4)OCO5)cc23)c1`, the “activity change, negative = inhibition” value was 7.01% (inactive).

Take `Cc1ccc(NC(=O)c2cnn3c(C)cc(C)nc23)c(C)c1`: the “activity change, negative = inhibition” value is 12.2% (inactive).

On to `COC(=O)c1ccccc1NC(=O)c1ccc(F)cc1F`, for which the “activity change, negative = inhibition” value is 2.29% (inactive).

Consider `COc1ccc(NC(=O)c2cnn3c(C)cc(C)nc23)cc1`, for which the “activity change, negative = inhibition” value is 12% (inactive).

Consider `Cc1nc(N2CCOCC2)c2nc(-c3ccccc3)n(C(C)CN(C)C)c2n1` (stereo not given), for which the “activity change, negative = inhibition” value was 3.81% (inactive).

As for `Cc1ccc(NS(=O)(=O)c2ccc(C(=O)Nc3nc(-c4ccccc4)cs3)cc2)cc1`, the “activity change, negative = inhibition” value was 3.94% (inactive).

`Cc1cc(NS(=O)(=O)c2ccc(NC(=O)Cc3ccc(Cl)c(C(F)(F)F)c3)cc2)no1`: the “activity change, negative = inhibition” value is -4.89% (inactive).

Take `c1c[nH]c(CNc2ncnc3ccc(-c4ccoc4)cc23)n1`: the “activity change, negative = inhibition” value was 1.39% (inactive).

In the case of `COc1cc(F)c(S(=O)(=O)N2CCN(S(=O)(=O)c3ccco3)CC2)c(F)c1`, the “activity change, negative = inhibition” value was 7.4% (inactive).

Another experiment concerns the target Retinaldehyde dehydrogenase 3 (Homo sapiens) (UniProt P47895). Description: qHTS for Inhibitors of the Aldehyde Dehydrogenase Family (ALDH1A3) Primary screen (AID 2061315).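 Further: plate controls were DMSO vehicle for no effect and reference inhibitor for full effect.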 As to conditions: ALDH inhibition qHTS; series mostly up to 56 µM; activity change, negative = inhibition: at the top concentration.
For the compound `O=[N+]([O-])c1cccc(CSc2nc3ncc(Br)cc3[nH]2)c1`, the “activity change, negative = inhibition” value was 7.46% (inactive).

For the compound `O=C(Cn1nc(C2CC2)ccc1=O)NCCc1ccccc1`, the “activity change, negative = inhibition” value is -1.63% (inactive).

Regarding `N#Cc1ccc(Nc2nn3c(=O)c4ccccc4nc3s2)cc1`, the “activity change, negative = inhibition” value is 0.107% (inactive).

On to `CCCCN1C(=O)c2ccccc2C1=O`, for which the “activity change, negative = inhibition” value is 10% (inactive).

As to `Cc1ccc(-c2nn(CC(=O)N(C)C(C)c3ccco3)c(=O)cc2C)cc1` (stereo not given), the “activity change, negative = inhibition” value was -7.81% (inactive).

In the case of `C[C@@H]1O[C@@H](O[C@@H]2[C@@H](O)[C@H](O[C@H]3CC[C@@]4(C)C(CC[C@]5(C)C4CC=C4[C@@H]6CC(C)(C)CC[C@]6(C(=O)O[C@@H]6O[C@H](CO)[C@@H](O)[C@H](O)[C@H]6O)CC[C@]45C)C3(C)C)O[C@H](C(=O)O)[C@H]2O)[C@H](O)[C@H](O)[C@H]1O` (stereo not given in full), the “activity change, negative = inhibition” value was 5.88% [at 16.9 µM] (inactive).

With `C#CCOc1cccc(-c2nnc3n2N=C(c2ccc(OC)c(OCC(C)=O)c2)CS3)c1`, the “activity change, negative = inhibition” value is 11.3% (inactive).

For the compound `Cc1ccc(OCCn2c(CCNC(=O)c3cc(N)ccc3N)nc3ccccc32)cc1`, the “activity change, negative = inhibition” value is 44.3% (inactive).

As to `CC(=O)O[C@@]12CO[C@@H]1C[C@H](O)[C@@]1(C)C(=O)[C@H](O)C3=C(C)[C@@H](OC(=O)[C@H](O)[C@@H](NC(=O)OC(C)(C)C)c4ccccc4)C[C@@](O)([C@@H](OC(=O)c4ccccc4)C12)C3(C)C` (stereo not given in full), the “activity change, negative = inhibition” value is 0.417% [at 28 µM] (inactive).

With `NC(=O)c1ccccc1C[C@H](C(=O)O)N1C(=O)c2ccc(C(=O)O)cc2C1=O`, the “activity change, negative = inhibition” value is -2.77% (inactive).

`CCNC(=O)c1ccc(-c2ccc3ncnc(NCc4ccc(C)o4)c3c2)o1`: the “activity change, negative = inhibition” value is 2.3% (inactive).

For `Cc1cc(NC(=O)Nc2nnc(C3CCCCC3)s2)ccc1F`, the “activity change, negative = inhibition” value was 15.1% (inactive).

In the case of `O=C(Nc1ncc(-c2ccccc2)s1)c1ccc(-c2cccc([N+](=O)[O-])c2)o1`, the “activity change, negative = inhibition” value was 10.8% (inactive).

On to `Brc1cnc2nc(SCc3ccccn3)[nH]c2c1`, for which the “activity change, negative = inhibition” value is 1.1% (inactive).

Regarding `O=S(=O)(c1ccc2c(c1)OCCO2)N1CCN(S(=O)(=O)c2cccc3cccnc23)CC1`, the “activity change, negative = inhibition” value is -12.2% (inactive).

On to `N=c1c2c(ccn1Cc1ccccc1)Oc1ccc3ccccc3c1C2c1ccccc1` (stereo not given), for which the “activity change, negative = inhibition” value was 2.37% (inactive).

For `O=C(Cn1ncccc1=O)NCCc1ccccc1`, the “activity change, negative = inhibition” value was 4.68% (inactive).

In the case of `Cc1c(P(=S)(c2ccccc2)c2ccccc2)[n+]2ccccc2n1CCc1ccccc1`, the “activity change, negative = inhibition” value is 1.85% (inactive).

Turning to `NC(=O)c1cccc(-c2noc(-c3ccccc3C(F)(F)F)n2)c1`, the “activity change, negative = inhibition” value is -0.191% (inactive).

For `Cc1noc(C)c1-c1ccc2ncnc(NCc3ccccc3F)c2c1`, the “activity change, negative = inhibition” value was 5.26% (inactive).

Consider `O=C1CCc2cc(S(=O)(=O)Nc3cccc(C(F)(F)F)c3)ccc2N1`, for which the “activity change, negative = inhibition” value is -4.44% (inactive).

Turning to `Cc1ccc(-c2cc(C(=O)NCc3ccc(S(N)(=O)=O)cc3)c3ccccc3n2)cc1C`, the “activity change, negative = inhibition” value is 1.73% (inactive).

For the compound `CCOc1ccc(CCN(C)C(=O)c2cc3sccc3n2Cc2ccccc2)cc1OCC`, the “activity change, negative = inhibition” value is -5.87% (inactive).

Turning to `COc1cc(-c2csc(N3CCC(C(N)=O)CC3)n2)cc(OC)c1OC`, the “activity change, negative = inhibition” value was -12.4% (inactive).

Turning to `COc1ccc(C(=O)Nc2nnc(-c3ccco3)o2)cc1OC`, the “activity change, negative = inhibition” value was -11.3% (inactive).

Consider `Cn1ccc2cc(S(=O)(=O)N3CCN(S(=O)(=O)c4c(F)cccc4F)CC3)ccc21`, for which the “activity change, negative = inhibition” value was -3.21% (inactive).

Turning to `Cc1ccc(NS(=O)(=O)c2ccc3c(c2)CCC(=O)N3)cc1`, the “activity change, negative = inhibition” value is 1.92% (inactive).

`Cc1ccc(NC(=O)CN2C(=O)N/C(=C\c3cccn3-c3cccc(-c4nn[nH]n4)c3)C2=O)cc1`: the “activity change, negative = inhibition” value was 3.49% (inactive).

Turning to `N#Cc1nc(NCCCCO)nc(Nc2ccccc2)n1`, the “activity change, negative = inhibition” value was 3.91% (inactive).

Regarding `O=S(=O)(c1ccc2c(c1)OCCO2)N1CCN(S(=O)(=O)c2cccs2)CC1`, the “activity change, negative = inhibition” value is 3.03% (inactive).

`Cc1noc(CN(C)c2ncnc3ccc(-c4ccc5c(c4)OCO5)cc23)n1`: the “activity change, negative = inhibition” value was -4.21% (inactive).

Consider `Fc1cccc(CNc2ncnc3ccc(-c4ccc5c(c4)OCO5)cc23)c1`, for which the “activity change, negative = inhibition” value was 8.81% (inactive).

Turning to `Cc1ccc(NC(=O)c2cnn3c(C)cc(C)nc23)c(C)c1`, the “activity change, negative = inhibition” value was 3.68% (inactive).

Regarding `COC(=O)c1ccccc1NC(=O)c1ccc(F)cc1F`, the “activity change, negative = inhibition” value is -8.4% (inactive).

Take `COc1ccc(NC(=O)c2cnn3c(C)cc(C)nc23)cc1`: the “activity change, negative = inhibition” value was 0.244% (inactive).

On to `Cc1nc(N2CCOCC2)c2nc(-c3ccccc3)n(C(C)CN(C)C)c2n1` (stereo not given), for which the “activity change, negative = inhibition” value was 9.71% (inactive).

In the case of `Cc1ccc(NS(=O)(=O)c2ccc(C(=O)Nc3nc(-c4ccccc4)cs3)cc2)cc1`, the “activity change, negative = inhibition” value is 2.4% (inactive).

As to `Cc1cc(NS(=O)(=O)c2ccc(NC(=O)Cc3ccc(Cl)c(C(F)(F)F)c3)cc2)no1`, the “activity change, negative = inhibition” value was 21.6% (inactive).

For the compound `c1c[nH]c(CNc2ncnc3ccc(-c4ccoc4)cc23)n1`, the “activity change, negative = inhibition” value is 0.477% (inactive).

For `COc1cc(F)c(S(=O)(=O)N2CCN(S(=O)(=O)c3ccco3)CC2)c(F)c1`, the “activity change, negative = inhibition” value is -4.7% (inactive).
